In the supplement of paper PMC9446081 one finds relative growth data, which are given here for 65 compounds.

Molecules are shown by their SMILES. About 220 (0.56%) of roughly 39,000 compounds showed activity. This is one part of a sample in which actives are shown more often than they occur. Values without a mark were called inactive.
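Also: Wild-type cells incubated without shaking, value is the mean of two biological replicates.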

This assay has as its system Escherichia coli K-12 BW25113. Description: relative growth (OD600 normalised to plate interquartile mean) (fraction); higher = less growth inhibition, active = 0.2 or less. The settings on record: 50 µM; LB; incubation time: overnight (16-24 h).
For the compound `COc1ccc2cc1Oc1ccc(cc1)CC1c3c(cc4c(c3Oc3cc5c(cc3OC)CCN(C)C5C2)OCO4)CCN1C` (stereo not given), the relative growth was 0.844. With `C[C@@H]1CN([C@H](C)CO)C(=O)Cc2cc(NS(=O)(=O)c3cccs3)ccc2O[C@@H]1CN(C)Cc1ccc(Cl)c(Cl)c1` the figure was 1.01; with `C[C@H](CO)N1C[C@H](C)[C@@H](CN(C)Cc2ccc(C(=O)O)cc2)OCCCC[C@H](C)Oc2ccc(NC(=O)Nc3ccc4c(c3)OCO4)cc2C1=O`, 0.95; with `C=CC1=C(C(=O)O)N2C(=O)C(NC(=O)C(=NOCC(=O)O)c3csc(N)n3)C2SC1` (stereo not given), 1.01.

Regarding `C[C@@H]1CN([C@@H](C)CO)C(=O)Cc2cc(NC(=O)Cc3ccccc3)ccc2O[C@@H]1CN(C)Cc1ccc(Oc2ccccc2)cc1`, the relative growth was 0.987.

As for `CCC(=O)Nc1ccc(Cl)cc1`, the relative growth was 1. In the case of `COc1ccc(S(=O)(=O)Nc2ccc3c(c2)C(=O)N([C@@H](C)CO)C[C@@H](C)[C@H](CN(C)Cc2ccc(C(=O)O)cc2)OCCCC[C@@H](C)O3)cc1` it was 0.984; in that of `CC(=O)OCC1=C[C@@H]2OC(=O)C3=CO[C@@H](O[C@H]4O[C@H](CO)[C@@H](O)[C@H](O)[C@H]4O)[C@H]1[C@@H]32`, 1.01; in that of `COc1ccc(S(=O)(=O)N(C)C[C@@H]2OCCCC[C@@H](C)Oc3ccc(NC(=O)Nc4cccc5ccccc45)cc3C(=O)N([C@H](C)CO)C[C@@H]2C)cc1`, 1.03. In the case of `COC[C@H]1CN(C(=O)c2cccc(OC)c2)N1` it was 1.01; in that of `CNC1CCC(c2ccc(Cl)c(Cl)c2)c2ccccc21.Cl` (stereo not given), 0.261. With `CCn1cc(C(=O)O)c(=O)c2cc(F)c(N3CCNCC3)cc21` the figure was 0.0456 (active); with `Cn1cc(-c2[nH]c3cc(NC(=O)[C@H](N)C4CCCCC4)cc4c3c2C=NNC4=O)cn1`, 0.161 (active).

On to `COc1ccc(CN(C)C[C@H]2OCCCC[C@H](C)Oc3ccc(NC(=O)Nc4ccc(OC)cc4)cc3C(=O)N([C@@H](C)CO)C[C@H]2C)cc1`, for which the relative growth is 0.901.

In the case of `C[C@H]1CN([C@@H](C)CO)C(=O)Cc2cc(NC(=O)Nc3ccc4c(c3)OCO4)ccc2O[C@H]1CN(C)S(=O)(=O)c1cn(C)cn1`, the relative growth is 0.835. With `C[C@H]1CCCCO[C@H](CN(C)C(=O)Nc2ccc(F)cc2)[C@@H](C)CN([C@@H](C)CO)C(=O)c2cc(NS(=O)(=O)c3ccc(Cl)cc3)ccc2O1` the figure was 0.987; with `NCCONC(=O)[C@@H]1CC[C@@H]2CN1C(=O)N2OS(=O)(=O)O`, 0.0923 (active); with `CC[C@@H](C)CCCC(=O)N[C@@H](CCN)C(=O)N[C@H](C(=O)N[C@@H](CCN)C(=O)N[C@H]1CCNC(=O)[C@H]([C@@H](C)O)NC(=O)[C@H](CCN)NC(=O)[C@H](CCN)NC(=O)[C@H](CC(C)C)NC(=O)[C@@H](CC(C)C)NC(=O)[C@H](CCN)NC1=O)[C@@H](C)O`, 0.262. In the case of `CNC1C(OC2C(OC3C(O)C(O)C(NC(=N)N)C(O)C3NC(=N)N)OC(C)C2(O)CO)OC(CO)C(O)C1O.O=S(=O)(O)O` (stereo not given) it was 0.0643 (active); in that of `C[C@H](CO)N1C[C@H](C)[C@@H](CN(C)Cc2ccc3c(c2)OCO3)Oc2c(NC(=O)c3cnccn3)cccc2C1=O`, 0.969; in that of `C[C@H](CO)N1C[C@H](C)[C@H](CN(C)C(=O)Nc2cccc3ccccc23)Oc2ncc(C#Cc3ccccc3)cc2C1=O`, 0.961. With `NC1(C(=O)O)CC1` the figure was 0.988.

For `C[C@H](CO)N1C[C@H](C)[C@H](CN(C)Cc2ccccc2)Oc2c(NC(=O)Nc3cccc4ccccc34)cccc2C1=O`, the relative growth was 1. With `COc1cc(CN)cc(OC)c1OC` the figure was 1; with `O=C(C[C@H]1C=C[C@H](NS(=O)(=O)c2ccccc2F)[C@@H](CO)O1)NCCCN1CCOCC1`, 0.993; with `CCCCCCCCCC(=O)N[C@@H](Cc1c[nH]c2ccccc12)C(=O)N[C@H](CC(N)=O)C(=O)N[C@@H](CC(=O)O)C(=O)N[C@@H]1C(=O)NCC(=O)N[C@@H](CCCN)C(=O)N[C@@H](CC(=O)O)C(=O)N[C@H](C)C(=O)N[C@@H](CC(=O)O)C(=O)NCC(=O)N[C@H](CO)C(=O)N[C@@H]([C@H](C)CC(=O)O)C(=O)N[C@@H](CC(=O)c2ccccc2N)C(=O)O[C@@H]1C`, 0.952.

As for `C[C@H](CO)N1C[C@H](C)[C@@H](CN(C)C(=O)c2cnccn2)Oc2cc(Br)ccc2S1(=O)=O`, the relative growth is 0.986.

As to `Cc1cccc(NC(=O)Nc2ccc3c(c2)C(=O)N(C)[C@@H]2CC[C@@H](CC(=O)NCc4ccccc4Cl)O[C@@H]2CO3)c1`, the relative growth is 0.998. With `CO/N=C(\C(=O)N[C@@H]1C(=O)N2C(C(=O)O[C@@H](C)OC(C)=O)=C(COC(N)=O)CS[C@H]12)c1ccco1` the figure was 1.01; with `C=C1C(=O)O[C@@H]2/C=C(\CO[C@@H]3O[C@H](CO)[C@@H](O)[C@H](O)[C@H]3O)CC/C=C3\C[C@H](OC3=O)[C@@H]12`, 0.997; with `CCCN(C)C[C@@H]1OCCCC[C@H](C)Oc2ccc(NC(=O)CCC(F)(F)F)cc2C(=O)N([C@@H](C)CO)C[C@@H]1C`, 1. With `Cc1cn([C@@H]2C[C@@H](O)[C@H](CO)O2)c(=O)[nH]c1=O` the figure was 0.991. In the case of `CN1CCN(C(=O)C[C@@H]2CC[C@H]3[C@@H](COC[C@@H](O)CN3Cc3ccc4c(c3)OCO4)O2)CC1` it was 0.988; in that of `O=C(/C=C/c1cccc(-c2cn(-c3cccc(C(=O)N4CCC5(CC4)C(=O)NCN5c4ccccc4)c3)nn2)c1)NO`, 0.972. Regarding `NC[C@H]1OB(O)c2c(OCCCO)cccc21`, the relative growth was 0.04 (active).

As for `C[C@@H]1CCCCO[C@@H](CN(C)S(=O)(=O)c2cccs2)[C@@H](C)CN([C@H](C)CO)C(=O)c2cc(NC(=O)Nc3ccccc3)ccc2O1`, the relative growth was 1.02. In the case of `NCCCC[C@@H](N)C(=O)N[C@@H](Cc1c[nH]c2ccccc12)C(=O)N[C@@H](CCCCN)C(=O)O` it was 0.994; in that of `Fc1cccc2c(Cl)ccnc12`, 0.976.

On to `C[C@@H]1CN([C@H](C)CO)C(=O)c2cc(NC(=O)C3CCCCC3)ccc2O[C@@H](C)CCCCO[C@@H]1CN(C)S(=O)(=O)c1cccs1`, for which the relative growth was 0.933. Turning to `Cc1ccc(C(=O)O)c(=O)n1C`, the relative growth is 1.02. As for `CCn1cc(C(=O)O)c(=O)c2cc(F)c(N3CCNCC3)nc21`, the relative growth was 0.049 (active). Regarding `Cc1cc(C(=O)Nc2cccc3c2O[C@@H](CN(C)C(=O)Nc2ccc4c(c2)OCO4)[C@@H](C)CN([C@@H](C)CO)C3=O)n(C)n1`, the relative growth was 0.987. For the compound `CC(C)NC(=O)N(C)C[C@@H]1Oc2ccc(NC(=O)CCC(F)(F)F)cc2CC(=O)N([C@H](C)CO)C[C@@H]1C`, the relative growth is 0.959. In the case of `C[C@H]1CN([C@@H](C)CO)C(=O)c2ccccc2-c2ccccc2CO[C@H]1CN(C)S(=O)(=O)c1ccc(C(F)(F)F)cc1` it was 1.04. With `COc1ccc(NC(=O)N(C)C[C@H]2OCCCC[C@@H](C)Oc3ccc(NC(=O)c4ccccc4)cc3C(=O)N([C@@H](C)CO)C[C@H]2C)cc1` the figure was 0.994. With `COc1ccc(C#Cc2ccc3c(c2)O[C@@H](CN(C)C(=O)CN2CCOCC2)[C@@H](C)CN([C@H](C)CO)S3(=O)=O)cc1` the figure was 0.997; with `CON=C(C(=O)N[C@@H]1C(=O)N2C(C(=O)O)=C(CSc3nc(=O)c(O)nn3C)CS[C@H]12)c1csc(N)n1`, 0.0335 (active); with `CC(C)(C)CC(C)(C)c1ccc(OCCOCC[N+](C)(C)Cc2ccccc2)cc1.[Cl-]`, 0.0469 (active). Regarding `C[C@H]1CN([C@@H](C)CO)C(=O)Cc2cc(NC(=O)CCN3CCOCC3)ccc2O[C@@H]1CN(C)Cc1ccccc1`, the relative growth was 1.01. With `CN[C@H]1CC[C@@H](c2ccc(Cl)c(Cl)c2)c2ccccc21` the figure was 0.868; with `Oc1c(I)cc(Cl)c2cccnc12`, 0.463; with `CON=C(C(=O)NC1C(=O)N2C(C(=O)O)=C(C[N+]3(C)CCCC3)CSC12)c1csc(N)n1.[Cl-]` (stereo not given), 0.0437 (active).

As for `CCn1cc(C(=O)O)c(=O)c2cnc(N3CCNCC3)nc21`, the relative growth was 0.05 (active). For the compound `C[C@@H]1CN([C@H](C)CO)C(=O)c2cccc(NS(C)(=O)=O)c2O[C@@H]1CN(C)C(=O)NC1CCCCC1`, the relative growth was 0.99. In the case of `Cc1ccc(S(=O)(=O)N(C)C[C@H]2Oc3c(NC(=O)c4cnccn4)cccc3C(=O)N([C@H](C)CO)C[C@@H]2C)cc1` it was 0.975; in that of `O=C(NCC[C@@H]1CC[C@H](NS(=O)(=O)c2cccc(F)c2)[C@@H](CO)O1)C1CC1`, 0.987; in that of `C[C@@H]1CN([C@H](C)CO)C(=O)c2cc(NC(=O)Cn3cnnn3)ccc2O[C@@H]1CN(C)Cc1ccncc1`, 1.01. With `C[C@H](CO)N1C[C@H](C)[C@H](CN(C)C(=O)c2cccc(F)c2)Oc2cc(-c3cccnc3)ccc2S1(=O)=O` the figure was 1.03; with `COCC#Cc1cnc2c(c1)C(=O)N([C@H](C)CO)C[C@H](C)[C@@H](CN(C)S(=O)(=O)c1ccccc1)O2`, 1.

Consider `C[C@H]1CN([C@@H](C)CO)S(=O)(=O)c2ccc(Br)cc2O[C@@H]1CN(C)C(=O)c1cccnc1`, for which the relative growth is 0.972.

As for `Cc1ccc(S(=O)(=O)N[C@H]2CC[C@H](CC(=O)N3CCC(Cc4ccccc4)CC3)O[C@H]2CO)cc1`, the relative growth is 1.02. With `CCCCCCCCCCCCCCCC(=O)OC[C@H](NC(=O)C(Cl)Cl)[C@H](O)c1ccc([N+](=O)[O-])cc1` the figure was 0.604; with `Cc1noc(C)c1NC(=O)Nc1ccc2c(c1)C(=O)N([C@H](C)CO)C[C@H](C)[C@@H](CN(C)C(=O)Nc1ccc(F)cc1)OCCCC[C@@H](C)O2`, 0.985. In the case of `CC(=O)N1C[C@@H]2C(=O)N(C)C3(CCN(S(=O)(=O)Cc4ccccc4)CC3)[C@H]2C1` it was 0.958; in that of `NCC[C@H]1CC[C@H](NC(=O)NC2CCCCC2)[C@H](CO)O1`, 0.986.
